# From PubChem BioAssay (EPA / NIEHS)
# Results filed as inconclusive are left out. Active and inactive are the calls of the source. The calls were made as follows: active = hit-call score of the fitted dose curve at least 0.9, where 1 is the maximum; inconclusive = response in the unintended direction; inactive = score below 0.9.
# Tested on: NCBI gene 100848466
# Assay: NVS_NR_bPR: NovaScreen (NVS) Nuclear Receptor Binding Assay for bovine Progextron Receptor (PR) (AID 2283343);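 as to AC50: actives lower bound radioligand signal below DMSO meaning displacement of the label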
# Method in brief: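 Competitive radioligand binding with membranes from bovine uterus, scintillation read-out at 18 h post-dose. Compounds first tested in duplicate at 25 uM, then actives in concentration series; loss-of-signal relative to DMSO.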
SMILES,outcome,AC50
CSC(C)(C)C=NO,inactive,
CCCCN(CCCC)SN(C)C(=O)Oc1cccc2c1OC(C)(C)C2,inactive,
CCOP(=S)(Oc1ccc([N+](=O)[O-])cc1)c1ccccc1 (centres undefined),,10.4 µM (active)

# Molecular target: human Constitutive Androstane Receptor (CAR), NR1I3 (gene 9970) (UniProt Q14994)
# Sequence (Q14994 whole entry, looked up): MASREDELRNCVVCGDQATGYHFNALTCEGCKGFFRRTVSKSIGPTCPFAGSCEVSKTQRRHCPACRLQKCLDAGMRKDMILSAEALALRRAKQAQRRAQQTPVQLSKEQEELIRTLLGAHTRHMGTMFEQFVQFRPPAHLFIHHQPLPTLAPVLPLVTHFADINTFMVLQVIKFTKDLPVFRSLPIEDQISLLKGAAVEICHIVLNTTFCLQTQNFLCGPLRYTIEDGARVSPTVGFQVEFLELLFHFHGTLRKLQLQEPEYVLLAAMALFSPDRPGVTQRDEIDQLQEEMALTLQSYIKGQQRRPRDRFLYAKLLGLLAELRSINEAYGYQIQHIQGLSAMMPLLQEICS
# Assay: NVS_NR_hCAR_Antagonist: NovaScreen (NVS) Nuclear Receptor Binding Assay for human Constitutive Androstane Receptor Antagonism (CAR) (AID 2283344)
# Method in brief: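 Single 25 uM duplicate primary screen, with concentration-series follow-up on actives. Cell-free binding format run in antagonist mode, TR-FRET signal taken 1 h post-dose; activity is signal loss relative to DMSO.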
row,SMILES,outcome
1,CCCN(CCC)c1c([N+](=O)[O-])cc(C(C)C)cc1[N+](=O)[O-],inactive
2,CC(C)(C)OOC(C)(C)C,inactive
3,ClC1=C(Cl)C2(Cl)C3C(Cl)C(Cl)CC3C1(Cl)C2(Cl)Cl (centres undefined),inactive

# Molecular target: bovine Estrogen Receptor (ER), ESR1 (gene 407238) (UniProt P49884)
# Sequence (P49884 whole entry, looked up): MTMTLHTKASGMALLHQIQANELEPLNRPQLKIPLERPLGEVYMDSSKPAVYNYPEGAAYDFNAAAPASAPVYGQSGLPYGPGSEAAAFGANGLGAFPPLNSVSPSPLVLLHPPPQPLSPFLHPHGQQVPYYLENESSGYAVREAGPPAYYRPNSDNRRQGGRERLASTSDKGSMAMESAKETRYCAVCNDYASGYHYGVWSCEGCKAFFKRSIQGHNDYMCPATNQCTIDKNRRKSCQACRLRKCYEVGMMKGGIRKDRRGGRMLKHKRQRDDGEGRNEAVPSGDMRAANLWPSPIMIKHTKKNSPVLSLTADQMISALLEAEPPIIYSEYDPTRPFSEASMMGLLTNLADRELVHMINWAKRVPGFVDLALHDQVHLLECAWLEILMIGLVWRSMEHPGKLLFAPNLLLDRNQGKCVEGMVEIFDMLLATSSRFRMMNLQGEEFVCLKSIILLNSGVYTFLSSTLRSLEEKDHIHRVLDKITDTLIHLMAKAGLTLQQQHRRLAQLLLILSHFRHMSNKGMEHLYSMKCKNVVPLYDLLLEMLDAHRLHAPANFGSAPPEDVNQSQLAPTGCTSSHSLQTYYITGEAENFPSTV
# Assay: NVS_NR_bER: NovaScreen (NVS) Nuclear Receptor Binding Assay for bovine Estrogen Receptor (ER) (AID 2283345);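 also: actives lower the bound radioligand count which means they displace the ER ligand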
# Method in brief: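 Displacement of a radioligand from estrogen receptor in bovine uterine membrane preparations; scintillation signal taken at 18 hours, DMSO as baseline. Single-concentration duplicates (25 uM) preceded concentration-response follow-up of actives.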
row,SMILES,outcome
1,O=[N+]([O-])c1ccccc1,inactive
2,CCCCc1ccc(O)cc1,inactive
3,CC1(C)CN=C(NN=C(/C=C/c2ccc(C(F)(F)F)cc2)/C=C/c2ccc(C(F)(F)F)cc2)NC1,inactive
4,CCCCN(CCCC)SN(C)C(=O)Oc1cccc2c1OC(C)(C)C2,inactive
5,OCC1CO1 (centres undefined),inactive
6,CCCCOCC1CO1 (centres undefined),inactive
7,CCCN(CCC)c1c([N+](=O)[O-])cc(C(C)C)cc1[N+](=O)[O-],inactive
8,CC(Cl)(Cl)C(=O)O,inactive
9,CCOP(=S)(Oc1ccc([N+](=O)[O-])cc1)c1ccccc1 (centres undefined),inactive
10,Nc1ccc(Sc2ccc(N)cc2)cc1,inactive
11,O=P1(N(CCCl)CCCl)NCCCO1 (centres undefined),inactive
12,c1nc[nH]n1,inactive
13,CCC(C)(C)c1ccc(O)cc1,inactive
14,ClC1=C(Cl)C2(Cl)C3C(Cl)C(Cl)CC3C1(Cl)C2(Cl)Cl (centres undefined),inactive
15,Nc1ccc(Cl)cc1,inactive
16,CCNc1nc(Cl)nc(NC(C)(C)C)n1,inactive
17,c1ccc(OP(Oc2ccccc2)Oc2ccccc2)cc1,inactive

# Molecular target: chimpanzee Androgen Receptor (AR), AR (gene 747460) (UniProt O97775)
# Sequence (O97775 whole entry, looked up): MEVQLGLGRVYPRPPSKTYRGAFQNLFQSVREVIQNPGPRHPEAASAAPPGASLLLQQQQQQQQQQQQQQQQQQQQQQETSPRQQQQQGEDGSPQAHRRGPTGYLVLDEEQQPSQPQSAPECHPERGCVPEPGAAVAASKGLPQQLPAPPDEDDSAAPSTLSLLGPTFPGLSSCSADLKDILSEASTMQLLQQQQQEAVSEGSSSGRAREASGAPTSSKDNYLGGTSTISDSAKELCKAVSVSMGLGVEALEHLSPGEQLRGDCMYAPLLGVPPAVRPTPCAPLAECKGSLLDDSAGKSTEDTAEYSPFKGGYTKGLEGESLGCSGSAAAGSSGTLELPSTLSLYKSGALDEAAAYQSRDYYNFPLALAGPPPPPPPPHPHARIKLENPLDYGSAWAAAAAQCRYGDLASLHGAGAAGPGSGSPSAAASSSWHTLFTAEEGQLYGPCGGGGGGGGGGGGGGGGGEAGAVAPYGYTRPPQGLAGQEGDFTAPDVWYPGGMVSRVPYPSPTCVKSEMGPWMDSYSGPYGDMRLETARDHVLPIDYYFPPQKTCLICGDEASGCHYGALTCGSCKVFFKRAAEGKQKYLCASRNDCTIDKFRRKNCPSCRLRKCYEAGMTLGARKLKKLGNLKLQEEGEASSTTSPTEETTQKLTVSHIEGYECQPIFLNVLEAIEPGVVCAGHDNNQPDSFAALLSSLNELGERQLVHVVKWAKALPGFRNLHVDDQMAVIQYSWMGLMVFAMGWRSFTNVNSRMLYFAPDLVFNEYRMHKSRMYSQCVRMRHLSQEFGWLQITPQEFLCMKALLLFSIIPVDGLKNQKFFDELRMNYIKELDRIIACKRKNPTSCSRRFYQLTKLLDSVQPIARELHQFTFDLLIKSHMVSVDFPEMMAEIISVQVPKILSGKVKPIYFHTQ
# Assay: NVS_NR_cAR: NovaScreen (NVS) Nuclear Receptor Binding Assay for chimpanzee Androgen Receptor (AR) (AID 2283346);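 also: radioligand displacement from AR measured by scintillation counting in a cell-free assay; a loss of bound radioligand signal versus DMSO counts as binding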
# Method in brief: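 Cell-free competition binding with insect-cell (Sf9/Sf21) extracted chimpanzee AR; scintillation signal from lysate at 72 h. Screened in duplicate at 25 uM, then concentration-response for actives; fitting relative to DMSO.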
SMILES,outcome,AC50
CCCCc1ccc(O)cc1,inactive,
CC1(C)CN=C(NN=C(/C=C/c2ccc(C(F)(F)F)cc2)/C=C/c2ccc(C(F)(F)F)cc2)NC1,,25 µM (active)
O=S1(=O)OCC2C(CO1)C1(Cl)C(Cl)=C(Cl)C2(Cl)C1(Cl)Cl (centres undefined),inactive,
CCC(C)(C)c1ccc(O)cc1,,25 µM (active)
O=NN1CCCC1,inactive,
O=C(O)CF,inactive,
